Data: ChEMBL document CHEMBL3988442, “University of Dundee, Small-Polar-MMV Screening Library” (2021)
For some of these results: Results with a measured potency or affinity are listed apart.

Experiments:
Parameters in all cases: scale not given: direction of the effect not stated beside the values
[1] = molecular target: Protein translocase subunit SecA (Escherichia coli (strain K12)) (UniProt P10408); assay: Assay to Identify E. coli SecA ATPase Inhibitors; format: functional; settings: 30 µM
[2] = molecular target: T1, Ubiquitin-activating enzyme e1, putative (Leishmania donovani (strain BPK282A1)) (UniProt E9BSI1); assay: Leishmania donovani Ubiquitin Activating Enzyme (LdE1); format: functional; settings: 30 µM
T1 sequence (whole entry): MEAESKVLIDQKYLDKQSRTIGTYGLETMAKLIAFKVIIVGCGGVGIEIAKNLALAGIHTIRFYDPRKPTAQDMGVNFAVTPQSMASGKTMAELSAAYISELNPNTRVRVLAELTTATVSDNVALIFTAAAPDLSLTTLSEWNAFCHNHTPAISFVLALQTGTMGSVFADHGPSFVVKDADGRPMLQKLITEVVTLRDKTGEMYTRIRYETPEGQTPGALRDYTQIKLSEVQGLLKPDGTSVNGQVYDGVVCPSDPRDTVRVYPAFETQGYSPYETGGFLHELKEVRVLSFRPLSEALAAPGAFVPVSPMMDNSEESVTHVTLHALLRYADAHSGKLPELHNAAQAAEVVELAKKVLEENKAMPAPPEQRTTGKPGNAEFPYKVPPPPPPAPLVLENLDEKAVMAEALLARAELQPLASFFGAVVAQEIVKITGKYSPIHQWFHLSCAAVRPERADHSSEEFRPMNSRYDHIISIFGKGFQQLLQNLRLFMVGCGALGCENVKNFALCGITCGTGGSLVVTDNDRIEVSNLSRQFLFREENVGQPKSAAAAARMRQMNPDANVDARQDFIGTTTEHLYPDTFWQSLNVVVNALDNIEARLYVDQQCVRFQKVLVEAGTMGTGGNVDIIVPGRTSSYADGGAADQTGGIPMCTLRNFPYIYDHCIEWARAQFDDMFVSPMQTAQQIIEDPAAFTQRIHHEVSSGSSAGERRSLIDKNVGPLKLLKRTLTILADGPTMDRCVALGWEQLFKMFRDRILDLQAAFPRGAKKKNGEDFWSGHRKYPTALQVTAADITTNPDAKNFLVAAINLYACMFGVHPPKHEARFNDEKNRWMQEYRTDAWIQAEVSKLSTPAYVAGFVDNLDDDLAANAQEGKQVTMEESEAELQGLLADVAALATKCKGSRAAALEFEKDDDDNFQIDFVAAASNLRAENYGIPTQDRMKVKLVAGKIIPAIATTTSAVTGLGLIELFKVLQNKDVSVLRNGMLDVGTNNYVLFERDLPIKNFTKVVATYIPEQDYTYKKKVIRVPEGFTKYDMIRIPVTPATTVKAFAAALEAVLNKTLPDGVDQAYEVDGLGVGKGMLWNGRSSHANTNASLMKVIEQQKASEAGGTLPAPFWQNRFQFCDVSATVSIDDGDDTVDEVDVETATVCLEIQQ

[3] = molecular target: AMP-activated protein kinase, AMPK (Homo sapiens) (UniProt P54646+O43741+P54619+Q9UGJ0+Q9Y478+Q13131+Q9UGI9); assay: AMP-dependent Kinase enzyme assay. An in vitro enzyme assay that detects ADP turnover that is directly proportional to AMPK activity. This uses naive AMPK that is activated during the assay with MK-8722; format: functional; settings: 30 µM
[4] = molecular target: Sialic acid-binding Ig-like lectin 9 (Homo sapiens) (UniProt Q9Y336); assay: Hs-Siglec9 ALPHAscreen SOP 20170721; settings: 10 µM
Trypanosoma cruzi = assay: Trypanosoma cruzi phosphomannomutase and mannose-1-phosphate guanylyltransferase assay; format: functional; settings: 10 µM
[5] = molecular target: T2, Arginase-2, mitochondrial (Homo sapiens) (UniProt P78540); assay: in vitro enzyme assay to detect the production of urea directly proportional to the activity of Arginase II; format: functional; settings: 33.3 µM; note: in the data most compounds retested in dose-response had high values
T2 sequence (whole entry): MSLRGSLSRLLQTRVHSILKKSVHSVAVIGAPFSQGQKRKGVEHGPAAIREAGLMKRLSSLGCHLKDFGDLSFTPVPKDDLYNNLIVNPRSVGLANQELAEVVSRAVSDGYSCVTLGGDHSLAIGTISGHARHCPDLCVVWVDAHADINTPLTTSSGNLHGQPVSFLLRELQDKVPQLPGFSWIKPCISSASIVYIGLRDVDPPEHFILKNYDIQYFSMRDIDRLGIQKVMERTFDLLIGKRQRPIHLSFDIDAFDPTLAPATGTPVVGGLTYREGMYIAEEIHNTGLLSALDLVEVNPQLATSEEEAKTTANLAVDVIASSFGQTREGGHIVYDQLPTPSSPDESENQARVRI

[6] = molecular target: T3, Proteasome subunit beta (Trypanosoma cruzi) (UniProt O96673); assay: Trypanosoma cruzi proteasome chymotrypsin-like activity (TcProtChymo) assay.; note: in the data most compounds retested in dose-response had high values; format: functional; settings: 9.37 µM
T3 sequence (whole entry): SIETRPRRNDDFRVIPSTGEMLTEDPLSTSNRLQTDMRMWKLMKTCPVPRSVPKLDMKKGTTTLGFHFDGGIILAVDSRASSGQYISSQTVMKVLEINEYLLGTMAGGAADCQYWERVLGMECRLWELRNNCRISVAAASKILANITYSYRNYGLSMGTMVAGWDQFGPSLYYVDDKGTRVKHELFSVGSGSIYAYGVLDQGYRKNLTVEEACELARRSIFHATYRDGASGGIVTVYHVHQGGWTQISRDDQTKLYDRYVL

Homo sapiens = species: Homo sapiens; assay: To identify inhibition of the IFN signalling (Jak-Stat) pathway via expression of an eGFP reporter gene under the control of an IFN-stimulated response element (ISRE) containing MxA promoter.; format: functional; settings: 30 µM
[7] = molecular target: T4, Tyrosyl-tRNA synthetase, putative (Trypanosoma cruzi (strain CL Brener)) (UniProt Q4DSP6); assay: Trypanosoma cruzi tyrosyl tRNA synthetase (TcYRS) _High Tyrosine SOP; format: functional; settings: 30 µM; note: in the data most compounds retested in dose-response had high values
T4 sequence (whole entry): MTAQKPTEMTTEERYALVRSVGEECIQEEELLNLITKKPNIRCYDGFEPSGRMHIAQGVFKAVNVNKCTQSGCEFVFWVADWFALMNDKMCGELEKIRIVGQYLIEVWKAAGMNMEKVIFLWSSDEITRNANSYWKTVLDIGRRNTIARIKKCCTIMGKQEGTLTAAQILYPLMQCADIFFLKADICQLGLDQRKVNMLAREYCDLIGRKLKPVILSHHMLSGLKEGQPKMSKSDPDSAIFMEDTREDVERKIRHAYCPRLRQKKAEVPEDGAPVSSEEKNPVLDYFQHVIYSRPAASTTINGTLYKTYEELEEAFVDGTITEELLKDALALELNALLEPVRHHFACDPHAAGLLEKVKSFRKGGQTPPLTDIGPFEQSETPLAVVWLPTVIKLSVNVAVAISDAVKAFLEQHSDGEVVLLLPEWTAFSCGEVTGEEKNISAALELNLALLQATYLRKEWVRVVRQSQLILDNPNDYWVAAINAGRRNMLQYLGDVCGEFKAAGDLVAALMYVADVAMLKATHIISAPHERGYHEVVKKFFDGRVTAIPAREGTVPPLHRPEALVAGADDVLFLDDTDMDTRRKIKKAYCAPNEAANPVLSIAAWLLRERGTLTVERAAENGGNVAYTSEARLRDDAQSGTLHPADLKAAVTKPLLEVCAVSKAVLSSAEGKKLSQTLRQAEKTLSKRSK

[8] = molecular target: T4, Tyrosyl-tRNA synthetase, putative (Trypanosoma cruzi (strain CL Brener)); assay: Trypanosoma cruzi tyrosyl tRNA synthetase (TcYRS) SOP; format: functional; settings: 30 µM
[9] = molecular target: Chromo domain-containing protein 1 (Saccharomyces cerevisiae (strain ATCC 204508 / S288c) (Baker's yeast)) (UniProt P32657); assay: ScCHD-1 Enzyme Inhibition Assay; format: functional; settings: 30 µM; note: in the data most compounds retested in dose-response had high values
Chromo domain-containing protein 1 (Saccharomyces cerevisiae (strain ATCC 204508 / S288c) (Baker's yeast)), sequence (P32657 whole entry, the tested form may be a part): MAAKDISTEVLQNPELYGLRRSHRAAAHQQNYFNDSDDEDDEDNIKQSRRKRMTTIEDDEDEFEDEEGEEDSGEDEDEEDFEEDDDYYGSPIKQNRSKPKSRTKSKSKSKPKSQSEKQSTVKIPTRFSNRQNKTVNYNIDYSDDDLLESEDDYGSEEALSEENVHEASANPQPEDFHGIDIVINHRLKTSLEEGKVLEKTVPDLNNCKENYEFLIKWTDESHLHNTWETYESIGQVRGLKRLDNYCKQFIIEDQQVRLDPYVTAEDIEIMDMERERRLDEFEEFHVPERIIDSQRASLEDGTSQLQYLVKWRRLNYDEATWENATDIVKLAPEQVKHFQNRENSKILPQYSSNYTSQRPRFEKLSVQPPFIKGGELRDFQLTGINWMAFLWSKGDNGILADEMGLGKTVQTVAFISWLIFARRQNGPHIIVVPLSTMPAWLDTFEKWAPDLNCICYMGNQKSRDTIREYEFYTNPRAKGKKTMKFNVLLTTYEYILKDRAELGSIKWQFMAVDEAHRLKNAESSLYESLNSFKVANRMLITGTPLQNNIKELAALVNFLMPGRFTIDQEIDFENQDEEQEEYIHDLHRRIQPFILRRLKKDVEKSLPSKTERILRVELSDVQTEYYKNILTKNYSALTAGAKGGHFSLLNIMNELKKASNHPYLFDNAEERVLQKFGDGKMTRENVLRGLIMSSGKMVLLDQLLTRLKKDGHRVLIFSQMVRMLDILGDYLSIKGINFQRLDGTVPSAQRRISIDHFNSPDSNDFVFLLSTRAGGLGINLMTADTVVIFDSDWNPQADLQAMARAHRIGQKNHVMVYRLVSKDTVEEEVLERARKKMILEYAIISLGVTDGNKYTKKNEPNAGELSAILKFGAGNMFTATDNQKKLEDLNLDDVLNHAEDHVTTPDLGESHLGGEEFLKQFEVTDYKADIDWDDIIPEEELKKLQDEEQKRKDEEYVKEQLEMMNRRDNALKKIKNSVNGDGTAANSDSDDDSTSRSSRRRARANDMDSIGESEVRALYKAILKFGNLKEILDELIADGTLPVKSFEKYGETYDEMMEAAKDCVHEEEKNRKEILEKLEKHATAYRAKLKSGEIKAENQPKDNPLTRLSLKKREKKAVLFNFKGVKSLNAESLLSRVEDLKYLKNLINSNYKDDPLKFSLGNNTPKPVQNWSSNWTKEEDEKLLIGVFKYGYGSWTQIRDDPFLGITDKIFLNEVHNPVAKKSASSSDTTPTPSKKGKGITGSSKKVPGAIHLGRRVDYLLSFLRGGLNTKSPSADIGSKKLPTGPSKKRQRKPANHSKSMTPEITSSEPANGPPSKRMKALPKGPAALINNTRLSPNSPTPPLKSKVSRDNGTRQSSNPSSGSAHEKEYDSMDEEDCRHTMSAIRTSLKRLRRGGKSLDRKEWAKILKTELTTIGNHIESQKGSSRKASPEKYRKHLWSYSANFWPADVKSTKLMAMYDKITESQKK

Sialic acid-binding Ig-like lectin 9 (Homo sapiens), sequence (Q9Y336 whole entry): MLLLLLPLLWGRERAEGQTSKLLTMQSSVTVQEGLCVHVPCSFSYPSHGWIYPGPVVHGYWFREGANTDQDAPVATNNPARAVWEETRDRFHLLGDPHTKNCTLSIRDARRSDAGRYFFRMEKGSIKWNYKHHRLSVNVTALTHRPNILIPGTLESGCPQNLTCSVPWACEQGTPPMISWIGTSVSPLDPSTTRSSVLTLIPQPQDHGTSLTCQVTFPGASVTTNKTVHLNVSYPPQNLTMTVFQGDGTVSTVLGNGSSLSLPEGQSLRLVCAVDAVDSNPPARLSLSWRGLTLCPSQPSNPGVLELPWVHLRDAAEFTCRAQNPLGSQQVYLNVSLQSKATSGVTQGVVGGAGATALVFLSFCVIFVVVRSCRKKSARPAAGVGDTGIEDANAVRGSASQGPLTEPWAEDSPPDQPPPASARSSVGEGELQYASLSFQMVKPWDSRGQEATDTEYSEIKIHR
Protein translocase subunit SecA (Escherichia coli (strain K12)), sequence (P10408 whole entry): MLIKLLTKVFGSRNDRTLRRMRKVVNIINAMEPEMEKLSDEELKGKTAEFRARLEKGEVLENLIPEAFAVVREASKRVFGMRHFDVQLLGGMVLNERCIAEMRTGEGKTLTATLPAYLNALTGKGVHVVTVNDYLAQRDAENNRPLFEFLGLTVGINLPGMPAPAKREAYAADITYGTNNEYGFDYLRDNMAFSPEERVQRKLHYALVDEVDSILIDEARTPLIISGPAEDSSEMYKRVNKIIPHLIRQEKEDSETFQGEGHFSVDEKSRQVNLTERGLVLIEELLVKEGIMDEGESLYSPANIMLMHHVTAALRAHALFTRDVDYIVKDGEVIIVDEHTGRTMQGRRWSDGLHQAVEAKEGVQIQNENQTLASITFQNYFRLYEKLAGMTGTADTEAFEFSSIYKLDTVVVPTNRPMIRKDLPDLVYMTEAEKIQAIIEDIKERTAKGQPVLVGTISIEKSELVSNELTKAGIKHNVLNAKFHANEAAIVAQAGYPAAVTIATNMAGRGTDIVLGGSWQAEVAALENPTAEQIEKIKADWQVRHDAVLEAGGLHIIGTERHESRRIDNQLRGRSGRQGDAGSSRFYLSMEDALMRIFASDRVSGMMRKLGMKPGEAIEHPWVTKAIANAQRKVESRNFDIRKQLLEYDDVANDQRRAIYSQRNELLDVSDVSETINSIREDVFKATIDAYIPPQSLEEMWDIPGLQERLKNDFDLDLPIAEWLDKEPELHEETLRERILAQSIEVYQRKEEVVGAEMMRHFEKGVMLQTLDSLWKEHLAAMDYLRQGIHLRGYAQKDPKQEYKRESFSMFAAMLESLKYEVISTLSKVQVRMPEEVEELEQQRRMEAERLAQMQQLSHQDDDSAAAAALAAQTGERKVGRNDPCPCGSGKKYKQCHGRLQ

| Structure (SMILES) | Percent Effect [1] [%] | Percent Effect [2] [%] | Percent Effect [3] [%] | Percent Effect [4] [%] | Percent Effect (Trypanosoma cruzi) [%] | Percent Effect [5] [%] | Percent Effect [6] [%] | Percent Effect (Homo sapiens) [%] | Percent Effect [7] [%] | Percent Effect [8] [%] | Percent Effect [9] [%] |
| --- | --- | --- | --- | --- | --- | --- | --- | --- | --- | --- | --- |
| CCc1nnc2n1CCN(C(=O)c1csc(-c3cnn(C)c3)n1)C2 | -4.14 | 12.5 | -3.73 | 15.8 | 4.96 | 8.39 | 15.1 | 0.753 | 3.16 | 7.69 | -5.68 |
| Cc1noc(C)c1CN1CC[C@@H](OCC2CC2)[C@@H](Cc2ccccc2)C1 | -3.38 | 13.3 | 8.95 | -2.52 | 3.15 | 1.63 | 14 | 1.91 | 5.32 | 14.1 | -5.06 |
| Cc1nn(C)c(C)c1C1CCCN1C(=O)c1ccc(NC2CC2)nc1 (stereo not given) | -1.33 | 16.2 | -3.14 | 10.9 | 0.464 | -4.25 | 5.92 | 22.6 | 7.92 | 18.3 | -2.71 |
| Cc1nc2c(c(NC3CC3)n1)CCN(C(=O)C(C)(C)O)CC2 | -2.61 | 10.8 | 2.64 | -8.96 | -4.99 | -0.319 | 28 | 23.3 | 3.24 | 7.69 | -1.94 |
| COc1ccc(NC(=O)C2CCOC2)c(N2CCN(C(C)=O)CC2)n1 (stereo not given) | -2.36 | 2.7 | -66.2 | 2.08 | -0.391 | 2.5 | 19.7 | 2.27 | 8.91 | 11 | -5.79 |
